Compounds with a hit are over-represented: about 6.6% of the library has one in this group of screens.
CSC inhib – blocks cancer stem cells; cancer stem cell-like cells viability, luminescence; inhibition, % at 7.5 µM; actives 1.1% (n = 300,000); in the data active = inhibition above about 75%; tested in HMLE shEcad cells
Mdm2-MdmX inh – human Mdm2/MdmX binding inhibition; SaOS-2 split-luciferase Mdm2/MdmX complementation, luminescence; inhibition, % at 8 µM; actives 3% (n = 330,000); AID 485346;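 active = inhibition of at least 50% at 8 µM in the primary screen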
Target sequence (O15151 whole entry, looked up): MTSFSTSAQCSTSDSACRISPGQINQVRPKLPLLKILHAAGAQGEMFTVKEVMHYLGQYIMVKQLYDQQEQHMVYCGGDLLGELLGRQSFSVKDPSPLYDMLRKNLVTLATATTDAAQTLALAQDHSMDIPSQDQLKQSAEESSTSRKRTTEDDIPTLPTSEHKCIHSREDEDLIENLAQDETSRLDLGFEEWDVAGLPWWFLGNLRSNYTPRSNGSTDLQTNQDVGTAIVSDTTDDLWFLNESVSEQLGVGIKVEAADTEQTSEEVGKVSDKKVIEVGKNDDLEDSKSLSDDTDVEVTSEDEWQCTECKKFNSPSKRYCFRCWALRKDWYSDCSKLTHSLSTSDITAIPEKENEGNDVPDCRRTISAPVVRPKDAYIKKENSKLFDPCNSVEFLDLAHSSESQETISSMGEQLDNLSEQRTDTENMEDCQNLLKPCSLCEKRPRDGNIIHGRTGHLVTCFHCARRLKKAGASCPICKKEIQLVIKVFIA
Target sequence (Q00987 whole entry, looked up): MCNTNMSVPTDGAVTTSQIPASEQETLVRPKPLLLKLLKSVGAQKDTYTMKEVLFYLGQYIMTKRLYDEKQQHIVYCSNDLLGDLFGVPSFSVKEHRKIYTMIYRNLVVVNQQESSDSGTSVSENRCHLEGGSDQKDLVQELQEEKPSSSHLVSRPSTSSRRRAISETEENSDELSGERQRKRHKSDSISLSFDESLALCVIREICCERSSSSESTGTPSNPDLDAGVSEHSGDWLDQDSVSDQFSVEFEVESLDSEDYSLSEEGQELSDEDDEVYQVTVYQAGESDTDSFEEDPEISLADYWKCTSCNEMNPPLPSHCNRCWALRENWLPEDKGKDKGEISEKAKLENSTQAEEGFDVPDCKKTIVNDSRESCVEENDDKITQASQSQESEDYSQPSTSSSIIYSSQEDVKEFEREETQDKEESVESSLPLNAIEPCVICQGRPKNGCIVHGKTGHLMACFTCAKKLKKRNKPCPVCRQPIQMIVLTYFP
Beta apoptosis – blocks beta cell apoptosis; INS-1E cytokine-induced death, ATP luminescence, 48 h; percent of positive-control rescue, neutral wells zero; protection from apoptosis, % (test concentration not listed); actives 0.8% (n = 300,000); AID 435005;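 active = Every replicate reaches about 75%, or at least half do and their mean reaches it too, limit read from the data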;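 note: 0% = cytokine-treated negative control wells and 100% = positive control rescue; higher means more ATP so stronger rescue from cytokine killing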
MPTP block – inhibitors of mitochondrial permeability transition pore | isolated mouse mitochondria, Ca2+ swelling absorbance, 30 min | actives 1.4% (n = 360,000) | inhibition, % at 10 µM;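 active = inhibition of 50% or more, scaled per plate between neutral and stimulator controls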;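 note: 0% = DMSO wells given calcium and 100% = 1 mM EGTA wells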
GRIN3A LBD mod – NR3A (human) ligand-binding domain modulation | NR3A LBD differential scanning fluorimetry, Tm shift; 0% = protein alone, 100% = glycine-bound protein | actives 2.5% (n = 340,000) | Tm shift relative to glycine control, % at 25 µM | AID 1259313;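 active = melting temperature shift of at least 10% of the positive control shift, at one fixed dose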
Gli-Sufu antag – antagonists of Gli-Sufu signaling. inhibition, % at 5 µM. Sufu-KO-LIGHT fibroblasts, Gli luciferase reporter luminescence. actives 0.74% (n = 340,000). AID 588413;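 active = inhibition above about 55%, limit read from the data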;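 note: 0% = DMSO-treated cells and 100% = wells with medium but no cells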
Rh123 counter – mitochondrial membrane potential, counter-screen | inhibition, % at 10 µM | isolated mitochondria, Rhodamine 123 fluorescence | actives 78% (n = 5,000) | shares compounds with MPTP block; in the data active = inhibition above about 22%;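 note: 0% = DMSO vehicle and 100% = positive control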
MPTP abs DR – dose response confirmation of mitochondrial permeability transition pore inhibitors. isolated mitochondria swelling, absorbance. shares compounds with MPTP block. actives 58% (n = 780). IC50, µM. AID 651561; in the data active = IC50 below about 20 µM
MPTP cs DR – active in counter-screen for permeability transition pore inhibitors; shares compounds with MPTP block; isolated mitochondria counterscreen, fluorescence read-out; IC50, µM; actives 49% (n = 780); in the data active = IC50 below about 80 µM
The depositor's hits bear a star; i = inactive; / = no result given.

SMILES | CSC inhib | Mdm2-MdmX inh | Beta apoptosis | MPTP block | GRIN3A LBD mod | Gli-Sufu antag | Rh123 counter | others
Cn1ncc(Br)c1NC(=O)Nc1ccc(OC(F)(F)F)cc1 | 6 | 2 | 17 | 89* | -6 | 6 | 85*
O=C(NC1CCCCC1)N1CCN(c2ncccn2)CC1 | -7 | 24 | 3 | -2 | 7 | 4 | /
Cc1cc(C)cc(CC(=O)N2CCC2(C)C(=O)NS(=O)(=O)c2ccccc2Cl)c1 (stereo not drawn) | / | / | / | 0 | / | / | /
O=c1cnn(Cc2ccc(F)cc2)c2ccccc12 | -22 | 4 | -1 | 0 | 1 | -8 | /
CN(C)c1ccc(/C=C/C=C2/SC(=S)N(c3ccccc3)C2=O)cc1 | 82* | 31 | 20 | 58* | 1 | 3 | -23
O=C(Cc1ccc(Cl)cc1)Nc1cccc(S(=O)(=O)Nc2ccccc2F)c1 | 9 | 22 | -6 | 60* | 6 | 29 | 64*
Cc1ccc(S(=O)(=O)N2CCC[C@H]2C(=O)NC2=NCCS2)cc1 | / | / | / | -1 | 2 | 6 | /
O=C(Nc1ccc(Cl)cc1)OCCn1nnnc1C(c1ccccc1Cl)N1CCOCC1 (stereo not drawn) | / | 30 | 0 | 72* | -5 | -4 | 85*
O=C(NC(=S)NN1CCCCC1c1cccnc1)c1ccc(Cl)cc1Cl (stereo not drawn) | -5 | 5 | -6 | 52* | -2 | 1 | 65*
CN1CCN(/N=C/c2c3ccccc3c(Cl)c3ccccc23)CC1 | 66 | 14 | 2 | 91* | 1 | 0 | -21
Cc1ccc(C2=NC(=O)/C(=C/c3cc(O)c(O)c(Br)c3)S2)cc1 | / | 14 | / | 114* | 4 | -4 | 36*
CCCCNc1c(-c2ccc(OC)c(Sc3ccc(OC)cc3)c2)nc2cnccn12 | / | 33 | 7 | 2 | -15 | 4 | /
O=[N+]([O-])c1ccc(N/N=C2\CC3CC=CC23)c([N+](=O)[O-])c1 (stereo not drawn) | 11 | 20 | 54 | 92* | 0 | 32 | 75*
O=C(Nc1cccc(Br)c1)c1ccc(Cl)c(S(=O)(=O)N2CCOCC2)c1 | 4 | 34 | / | 54* | -3 | 20 | 75*
O=C(Cn1ncc(Cl)c(Cl)c1=O)NC1CCS(=O)(=O)C1 (stereo not drawn) | -6 | 13 | -13 | 0 | -1 | -7 | /
Cc1ccc(OCCC(=O)O)cc1 | -4 | 19 | 1 | 0 | 0 | -11 | /
Cc1ccc(OCC(=O)N2CCN(c3nnc(-c4ccc(C)cc4)c4ccccc34)CC2)cc1 | / | 32 | 28 | 84* | -12 | 16 | 22*
Cc1occc(=O)c1OC(=O)Nc1ccc(Cl)c(Cl)c1 | 38 | / | 106* | 99* | 38* | -7 | 78*
Cc1ccc2nc(N(CCN(C)C)C(=O)/C=C/c3cccs3)sc2c1 | -14 | 32 | 10 | 99* | -11 | -6 | -17 | MPTP abs DR=7.5*;MPTP cs DR=>80
Cc1cc(-c2csc3ncnc(N4CCN(C)CC4)c23)cc(C)c1C | -4 | 36 | 6 | 0 | -2 | 12 | /
Cc1ccc(C(=O)c2cn(-c3ccc(F)c(Cl)c3)nn2)cc1 | -1 | 39 | -8 | -1 | 1 | -26 | /
CCC(CC)NC(=O)Nc1cccc(C)c1C | 1 | 5 | -1 | 1 | -2 | -11 | /
CCn1c2ccccc2c2cc(NC(=O)COC(=O)c3cccc(S(=O)(=O)NC)c3)ccc21 | 21 | 17 | -1 | 1 | 8 | -2 | /
CCC(C(=O)NCc1ccccc1)n1c(-c2cccs2)nc2ccccc21 (stereo not drawn) | / | / | / | 0 | / | / | /
CC1=NN(c2ccc(C)cc2C)C(=O)C1C(c1ccccc1O)C1C(=O)N(c2ccc(C)cc2C)N=C1C (stereo not drawn) | 0 | 36 | -2 | 0 | -8 | -1 | /
SMILES | CSC inhib | Mdm2-MdmX inh | Beta apoptosis | MPTP block | GRIN3A LBD mod | Gli-Sufu antag | Rh123 counter | others
S=C(Nc1ccc(Cl)cc1)Nc1ccc2c(c1)OCCO2 | -5 | -21 | -6 | 50* | 2 | -38 | 99*
CCN(CC)c1ccc(C=C2SC(=S)NC2=O)cc1 | / | / | / | 64* | -8 | -1 | 78*
Cc1ccc(S(=O)(=O)NCC(=O)OC(C)C(=O)NC2CCCCC2C)cc1C (stereo not drawn) | / | 3 | / | 0 | 1 | -9 | /
N#Cc1c(NC(=S)NC(=O)Cc2cccs2)sc2c1CCCCC2 | -10 | 7 | -11 | 84* | 20* | 12 | 74*
CCOc1ccc(NS(=O)(=O)c2ccc(N)cc2)cc1 | -18 | -4 | -4 | -1 | 1 | -4 | /
Fc1cccc2sc(Nc3nnc(-c4ccccc4)o3)nc12 | 63 | -1 | 26 | 76* | -11 | -30 | 76*
FC(F)(F)c1nnc(-c2ccccc2)nc1Oc1ccc(Cl)cc1Cl | / | 32 | 1 | 71* | -7 | 10 | 1 | MPTP abs DR=14*;MPTP cs DR=>80
CCCOc1ccc(C(=O)Nc2ccc(N3CCOCC3)cc2N2CCOCC2)cc1OCC | / | / | / | 1 | / | / | /
S=C(Nc1ccccc1Cl)NC1CCCCCC1 | -7 | 0 | -4 | 0 | -1 | -12 | /
Cc1cc(C)c2nc(SCCc3ccccc3)nc(C)c2c1 | -2 | -9 | -5 | 71* | 2 | -1 | -6 | MPTP abs DR=i;MPTP cs DR=>80
Cc1ccc(C)c(S(=O)(=O)Nc2ccccc2C(=O)Nc2cc(C)on2)c1 | -10 | 15 | 18 | 58* | -5 | 32 | 70*
CCCCCn1c(=O)[nH]c2cc(C(=O)NCCN3CCCCC3C)ccc2c1=O (stereo not drawn) | -3 | 13 | -4 | 0 | 0 | 2 | /
O=C(C1CC1)N1CCc2cc(S(=O)(=O)NCCC3=CCCCC3)ccc21 | -10 | 21 | -1 | 62* | -15 | 2 | 46*
CCc1ccc(OCC(=O)Nc2ccncc2)c(Br)c1 | 49 | 19 | -3 | 79* | -1 | 9 | 80*
N#C/C(=C\c1cccc(Oc2ccc(C(F)(F)F)cc2[N+](=O)[O-])c1)c1nc2ccccc2[nH]1 | 69 | 38 | -4 | 155* | 8 | -8 | 105*
O=C(OCC(=O)N1CCc2ccccc21)c1n[nH]c(=O)c2ccccc12 | -8 | 18 | 2 | 0 | 4 | 5 | /
CC(=O)Nc1ccc(Br)c2ccccc12 | -1 | 25 | 3 | 1 | 0 | -4 | /
C/C(Cl)=C\Cn1c(NCCc2ccccc2)nc2c1c(=O)n(C)c(=O)n2C | 27 | 20 | 70 | 54* | -1 | 82* | 83*
Cc1ccc2nc(SCC(=O)c3c(N)n(C4CC4)c(=O)[nH]c3=O)[nH]c2c1 | / | 7 | / | 0 | -1 | 1 | /

Screening results: PubChem, several laboratories
